Assay outcomes as filed in PubChem.
ERa coact pot: enhancers of ERα–SRC-1 coactivator binding, primary screen, biochemical, TR-FRET, ERα LBD, low estradiol. TR-FRET ERalpha-LBD/SRC-Cy5 coactivator binding, 2 h; 100 = basal binding, no effect. coactivator binding (% of control), % at 25.6 µM. hit rate 1.3% among 86,000; in the data active = activity above about 200%;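 note: binding measured in presence of low estradiol as agonist stimulus; 0% = peptide alone without receptor and 100% = receptor with peptide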
Target sequence (P03372 whole entry, looked up, the tested form may be a part): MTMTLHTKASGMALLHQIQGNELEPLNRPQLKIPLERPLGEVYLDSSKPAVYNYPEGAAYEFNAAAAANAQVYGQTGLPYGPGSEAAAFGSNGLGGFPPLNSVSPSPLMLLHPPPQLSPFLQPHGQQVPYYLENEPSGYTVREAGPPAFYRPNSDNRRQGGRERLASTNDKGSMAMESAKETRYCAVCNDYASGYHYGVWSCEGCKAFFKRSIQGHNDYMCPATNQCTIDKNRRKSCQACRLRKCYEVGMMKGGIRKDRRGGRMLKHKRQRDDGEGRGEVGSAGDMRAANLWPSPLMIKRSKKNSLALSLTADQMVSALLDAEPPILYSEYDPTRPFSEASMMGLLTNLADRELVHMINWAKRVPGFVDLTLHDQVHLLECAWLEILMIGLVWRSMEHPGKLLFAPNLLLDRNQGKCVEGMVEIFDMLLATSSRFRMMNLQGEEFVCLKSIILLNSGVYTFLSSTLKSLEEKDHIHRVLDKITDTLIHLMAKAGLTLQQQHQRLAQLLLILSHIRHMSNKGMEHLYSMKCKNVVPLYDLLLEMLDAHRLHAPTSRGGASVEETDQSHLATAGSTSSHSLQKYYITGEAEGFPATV
ERa coact inh: ERα–SRC-1 coactivator interaction inhibitors, primary screen, biochemical, TR-FRET, ERα LBD, estradiol-bound | TR-FRET ER-alpha LBD / SRC-1 peptide | Estrogen receptor (Homo sapiens), P03372 | inhibition, % at 25.6 µM | hit rate 1.7% among 86,000; in the data active = inhibition above about 50%;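 note: 0% = receptor plus peptide control and 100% = peptide only without receptor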
MRP resist rev: reversal of MRP1-mediated doxorubicin resistance, primary screen, H69AR cells, doxorubicin co-treatment; differential viability (reversal), % at 10 µM; hit rate 0.04% among 85,000; H69AR cells + 2 uM doxorubicin, CellTiter-Glo, 72 h;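 active = viability drop by adding the cancer drug above about 55%, with treated viability meeting a 40% cutoff, limit read from the data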;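 note: viability without doxorubicin minus viability with 2 µM doxorubicin for each compound; larger differential means the compound sensitizes cells more to doxorubicin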
ERb SRC1 inh: inhibitors of ERβ-SRC1 coactivator interaction, primary screen, biochemical, TR-FRET, ERβ LBD, SRC-1 peptide | inhibition, % at 25.6 µM | TR-FRET ER-beta LBD / SRC1-Cy5 peptide binding; receptor agonist-loaded with 1 µM estradiol | AID 633, 2007 | hit rate 1.3% among 86,000 | Estrogen receptor beta (Homo sapiens), Q92731;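 active = compounds whose percent inhibition of the receptor-coactivator binding signal exceeds about 50% in the single-dose screen, limit read from the data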;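 note: 0% = receptor plus peptide wells without compound and 100% = peptide-only wells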
MRP-1 activ: H69AR viability gain despite doxorubicin, primary screen, MRP-1 activator project, H69AR cells, CellTiter-Glo; AID 799, 2007; hit rate 0.61% among 140,000; viability increase, % at 10 µM; viability rescue;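 active = viability gain under doxorubicin at or above a set limit, the compound median plus 3 SD, cut at about 4.7% in these data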;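 note: MRP-1 overexpressing cells given doxorubicin 25 µM after compound pretreatment; 18-22 h compound pretreatment then 72 h with doxorubicin before readout; 0% = doxorubicin-only wells and 100% = vehicle-treated cells without doxorubicin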
An asterisk follows results filed as active; nt = not tested or not shown; [ ] = remark or other dose. Only some compounds are listed: those with a hit (about 2.7% of all), similar ones and a draw of the others.

SMILES | ERa coact pot | ERa coact inh | MRP resist rev | ERb SRC1 inh | MRP-1 activ
COP(=O)(OC)c1nc(-c2ccccc2)oc1NCc1ccccc1 | nt | nt | nt | nt | -2
CC(=O)c1c(C(C)=O)c(C)n(-c2ccc(C(=O)O)cc2)c1C | 106 | 5 | nt | 20 | 0
c1ccc(N2CCN(c3ccccc3)C2c2cccnc2)cc1 | 103 | -8 | 60* | -5 | -4
CCS(=O)(=O)N1CCC(C(=O)NCCCN2CCCCCC2)CC1 | 920*[fluorescence artefact?] | -3 | -7 | 0 | -1
CC(C)(C)NC(=O)CN(C(=O)Cn1nnc(-c2ccc(Cl)cc2)n1)C1CCN(Cc2ccccc2)CC1 | 102 | 2 | -14 | -3 | -7
COc1ccc(NC(=O)Cn2nnc(-c3ccccc3NC(=O)c3ccco3)n2)cc1 | 149 | 28 | -5 | 52*[fluorescence artefact?] | -6
CCNC(=O)C1CC(=O)N(c2ccc(Br)cc2)C1 (centres undefined) | 116 | -2 | -2 | -10 | 2
COc1ccc(NC(=O)CC2C(=O)N(c3ccc(F)cc3)C(=S)N2NC(=O)c2ccc(Cl)cc2)cc1 (centres undefined) | nt | nt | nt | nt | 4.8*
Cc1cc(N2CCN(C(=O)c3ccco3)CC2)n2nc(C)c(-c3ccc(Cl)cc3)c2n1 | 282* | 55*[fluorescence artefact?] | -7 | 55*[fluorescence artefact?] | nt
N#Cc1ccc(NC(=O)c2sc3cc(C(F)(F)F)cnc3c2-c2cccs2)cc1 | 330*[fluorescence artefact?] | 18 | -2 | 17 | -1
Cc1cc(S(=O)(=O)N(Cc2ccc(F)cc2)CC2CCCO2)ccc1-n1cnnn1 (centres undefined) | 120 | -1 | -2 | 63* | -4
O=C(Nc1cccn(Cc2c(Cl)cccc2Cl)c1=O)c1c(Cl)cccc1Cl | nt | nt | nt | nt | 9.2*
O=C(Nc1ccc(Cl)c(Cl)c1)N(CCCN1CCOCC1)Cc1cccs1 | 109 | -1 | -7 | -8 | -4
CCCOc1c(Br)cc(C2C3=C(CCCC3=O)N(C)C3=C2C(=O)CCC3)cc1OC | nt | nt | nt | nt | -3
COc1cccc(/C=C2/SC(=S)N(CC(=O)Nc3nnc(C)s3)C2=O)c1 | nt | nt | nt | nt | 8.8*
COc1ccc(-n2nnnc2SCC(=O)c2cccc(OC)c2)cc1 | 131 | 1 | -4 | 2 | -3
O=C(NCc1ccccc1)c1ccc(=O)[nH]n1 | 114 | 0 | 2 | -5 | 1
CSc1nnc(CSc2cc(C)nc(N(C)C)n2)o1 | nt | nt | nt | nt | -3
Cc1ccccc1OCC1Cc2c(nc(N)c(C#N)c2N)O1 (centres undefined) | nt | nt | nt | nt | -2
CCOC(=O)C1=C(C)N=C2SC(C)C(=O)N2C1/C=C/c1ccccc1OC (centres undefined) | nt | nt | nt | nt | 1
COc1ccc(-c2nnc3ccc(SCC(=O)Nc4nc5ccccc5s4)nn23)cc1OC | nt | nt | nt | nt | -1
Cc1ccc(OCC(=O)c2ccc3c(c2)CCCC3)cc1C | nt | nt | nt | nt | 2
CCCCCOc1ccc(OC(=O)c2ccncc2)cc1 | 100 | -5 | -29 | -9 | -1
Cc1cc(C)n(-c2nc3c(c(=O)n(Cc4ccc(Cl)c(Cl)c4)c(=O)n3C)n2C)n1 | 109 | 60*[fluorescence artefact?] | -15 | 34 | nt
CC(NC(=O)Cn1c(=O)oc2cc(S(=O)(=O)N3CCCC3)ccc21)c1ccccc1 (centres undefined) | 104 | 6 | -1 | 5 | -1
SMILES | ERa coact pot | ERa coact inh | MRP resist rev | ERb SRC1 inh | MRP-1 activ
O=C(c1ccc(S(=O)(=O)c2ccccc2Cl)c([N+](=O)[O-])c1)N1CCCCCC1 | nt | nt | nt | nt | -5
O=C(O)c1cc(Nc2nc(N3CCOCC3)nc(N3CCOCC3)n2)ccc1Cl | 106 | 2 | -3 | 9 | -2
C=CCn1c(SCC(=O)c2ccc(O)c(O)c2)nnc1-c1ccccc1OC | 94 | 10 | -31 | 48 | 2
CN(C)S(=O)(=O)N1CCN(CC(O)COc2ccc3cc(Br)ccc3c2)CC1 (centres undefined) | 119 | 0 | 1 | -6 | -3
O=C(NCc1ccc(Cl)cc1)C(=O)NCC1OCCN1C(=O)c1cccs1 (centres undefined) | nt | nt | nt | nt | 6.4*
N#Cc1c(N)nc(SCC(=O)C23CC4CC(CC(C4)C2)C3)c(C#N)c1-c1ccc(Cl)cc1 | 479*[fluorescence artefact?] | 34 | 0 | 32 | -1
CC(=O)Oc1ccc(N2C(=O)CCC2=O)cc1 | 98 | -1 | -14 | 2 | -2
COc1cc(C(=O)Nc2cc(-c3nc4cc(C)ccc4o3)ccc2C)cc(OC)c1OC | 59 | 74*[fluorescence artefact?] | -12 | 60*[fluorescence artefact?] | -1
Cc1cccc(C(=O)NNC(=O)CN2C(=O)c3ccccc3C2=O)c1 | nt | nt | nt | nt | 4.8*
COc1ccc(-n2nc(C(=O)Nc3ccc(OC)c(OC)c3)c3c4ccccc4n(C)c3c2=O)cc1 | 183 | 57* | -6 | 12 | -2
Cc1nn(C)c(C(=O)N/N=C/c2ccc(Br)cc2)c1Cl | nt | nt | nt | nt | 1
O=Cc1ccc(OC2OCCOC2Oc2ccc(C=O)cc2)cc1 (centres undefined) | nt | nt | nt | nt | -3
COc1ccc(NC(=O)CC2C(=O)N(c3ccc(Cl)cc3)C(=S)N2NC(=O)c2cccc(F)c2)cc1 (centres undefined) | nt | nt | nt | nt | 5.1*
Cc1cc(=S)[nH]c2ccccc12 | 85 | 0 | -14 | 4 | 0
Cc1cc(C(=O)N/N=C/c2cc(Br)ccc2OC(=O)c2ccccc2)n[nH]1 | nt | nt | nt | nt | 9.4*
Cn1c(SCC(=O)N2CCN(c3ccccc3)CC2)nnc1-c1ccco1 | 105 | 11 | 20 | 6 | -2
COc1ccc(-c2nn(C)c(=O)c3ccccc23)cc1NC(=O)Cn1nc(-c2ccccc2)c2ccccc2c1=O | 290*[fluorescence artefact?] | 13 | 28 | 2 | -2
COc1ccc(-c2ccc(-c3noc(-c4ccccc4F)n3)c(OC)n2)cc1 | 241*[fluorescence artefact?] | 49 | 3 | 40 | -1
COc1ccc(NC(=O)c2sc3cc(C(F)(F)F)cnc3c2-c2cccs2)cc1 | 233*[fluorescence artefact?] | 34 | 10 | 27 | 0
CCOC(=O)C1=c2/c(=C/c3ccccc3OC)c(N)c(C#N)n2C(=O)C(c2ccccc2OC)S1 (centres undefined) | 129 | 63* | 0 | 52* | -3
COc1ccccc1Cn1c(=O)c2ccccc2n2c(SCc3csc(C)n3)nnc12 | 125 | 1 | 3 | 1 | -1
Cc1ccc(NC(=O)c2ccc(OC(=O)c3ccco3)cc2)cc1 | 372*[fluorescence artefact?] | 32 | 8 | 21 | 1
COC(=O)c1ccc(CSc2nnc(NC(=O)c3cc4c(s3)CCCC4)s2)cc1 | 235* | 1 | -2 | 17 | -4
Cc1ccccc1C(=O)c1cccn1CC(=O)N1CCCCCC1 | 126 | 8 | -6 | 5 | -3
COc1ccc(C2=NOC(C(=O)NCc3ccc(F)cc3)C2)cc1OC (centres undefined) | 67 | 70*[fluorescence artefact?] | -17 | 34 | -3
CCOCC(=O)Nc1cccc(C(=O)OCC)c1 | 116 | 60* | -17 | -4 | -3
Cc1cc(Cl)ccc1OC(C)C(=O)Nc1ccccc1N1CCOCC1 (centres undefined) | 102 | -8 | 5 | 2 | -5
COCCOC(=O)c1c(C)nc(SCC(=O)Nc2ccc(OC)cc2)c(C#N)c1-c1ccco1 | 111 | 3 | 11 | -2 | 1
CCC(C)n1c(=O)c(C(=O)Nc2ccccc2S(N)(=O)=O)c(O)c2ccccc21 (centres undefined) | 208* | 35 | -5 | 29 | 1
